In PubChem BioAssay (NCATS):
Results filed as inconclusive are left out. Unmarked numbers belong to inactive results. Active and inactive are the calls of the source. Calls come from the whole dose curve; as a rule, active = well fitted inhibition curve with a large enough effect; inconclusive = small, poorly fitted or top-dose-only effect; inactive = flat fitted curve, though single readings scatter. Residues, ends and D or L forms follow the SMILES beside them. *: point of attachment. Cbz = O=C(OCc1ccccc1)*

target: Phospholipid hydroperoxide glutathione peroxidase GPX4 (Homo sapiens) (UniProt P36969); experiment: Primary qHTS Assay for Inhibitors of Recombinant Selenoprotein Glutathione Peroxidase 4 (GPX4) (AID 1845192); settings: recombinant GPX4, GR-coupled NADPH fluorescence, 15 min; series mostly up to 50 µM; activity change, negative = inhibition: at the top concentration; note: nearly all actives have a fitted effect of over 65% in size
From the text: Assay Provider: Elias S.J. Arner MD PhD.
Department of Medical Biochemistry and Biophysics
Karolinska Institutet, Solna, Stockholm, Sweden
Selenoprotein glutathione peroxidases (GPX), like the ubiquitously expressed GPX1 and the ferroptosis modulator GPX4, enact their antioxidant activities by reducing hydroperoxides using glutathione. […] GPX1 and GPX4 inhibitors have thus shown promise as anti-cancer agents. Existing inhibitors are often promiscuous, or modulate GPX activity only indirectly, so novel direct inhibitors identified through screening against GPX1 and GPX4 could be valuable. Here, we developed optimized glutathione reductase (GR)-coupled GPX assays for the biochemical high-throughput screen (HTS) of almost 12,000 compounds with known mechanisms of action. Initial hits were triaged using a GR counter-screen, assessed for isoform specificity using a separate GPX2 assay, and were assessed for general selenocysteine-targeting activity using a thioredoxin reductase (TXNRD1) assay. With this suite of assays, we identified novel GPX1/GPX2- and GPX4-specific inhibitors and can here present a validated pipeline for future discovery research for selenoprotein-targeting agents.
SEQUENCE No. (e.g., 1, 2, 3, etc.); […] (e.g., Cells, Incubation, Reagent, etc.); VALUE; DESCRIPTION.
1; Reagent 1; 3 uL; 333.33 nM GPx4 enzyme or no enzyme control in 1536-well, black, solid Greiner assay plate.
2; Compound; 25 nL; Kalypsis pin tool (Wako USA) equipped with a 1536-well pin head.
3; Incubation; 30 min; room temperature.
4; Reagent 2; 1 uL; 500 nM GR, 5 mM GSH, 2.5 mM NADPH solution
5; Reagent 3; 1 uL; 2.5 mM CHP in 50% EtOH.
6; Detection; Fluorescence; ViewLux microplate reader, excitation 340 nm and emission 450 nm.
7; Incubation; 15 min; room temperature.
8; Detection; Fluorescence; ViewLux microplate reader, excitation 340 nm and emission 450 nm.
NOTES (numbers refer to Sequence numbers above)
1. 3 µL of 333.33 nM GPX4 and 0.016% BSA in assay buffer (50 mM Tris-HCl, 2 mM EDTA (pH 7.5), 150 mM NaCl) was added to columns 3-48 of 1536-well plates using a BioRAPTR Flying Reagent Dispenser (Let's Go Robotics (LGR), Carlsbad, CA). A no-enzyme control (0.01% BSA in TES assay buffer) was added to columns 1-2.
2. 25 nL, library and DMSO controls were added to each well with a pin tool (Kalypsys).
3. The assay plates were incubated for 30 minutes at room temperature.
4. 1 µL of master mix (500 nM glutathione reductase (GR), 5 mM reduced glutathione (GSH), 2.5 mM NADPH in assay buffer) was added.
5. 1 µL of cumene hydroperoxide (CHP) ([2.5 mM] in 50% EtOH) was then added within 5 minutes to initiate the reaction. Final concentrations were: 200 nM GPX4, 1 mM GSH, 0.5 mM CHP, 0.5 mM NADPH, 100 nM GR, 0.01% BSA.
6. Initial fluorescence readout (t=0) at 340/450 nm was measured using a ViewLux multimodal detector (PerkinElmer, Waltham, MA).
8. Endpoint fluorescence readout (t=15) at 340/450 nm was measured 15 min after room temperature incubation.
Potency is the fitted concentration of half-maximal effect.

Phospholipid hydroperoxide glutathione peroxidase GPX4 (Homo sapiens), sequence (P36969 whole entry, looked up): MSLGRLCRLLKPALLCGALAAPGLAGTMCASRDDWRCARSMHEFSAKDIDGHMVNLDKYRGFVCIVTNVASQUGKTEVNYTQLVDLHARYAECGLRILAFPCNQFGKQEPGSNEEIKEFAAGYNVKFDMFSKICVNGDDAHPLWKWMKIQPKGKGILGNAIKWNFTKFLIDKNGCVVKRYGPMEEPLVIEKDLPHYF

Row | SMILES | outcome | activity change, negative = inhibition [%] | Potency
1 | C=C1C[C@@]23CC[C@H]4[C@@](C)(CCC[C@@]4(C)C(=O)OC4OC(CO)C(O)C(O)C4O)[C@@H]2CC[C@]1(OC1OC(CO)C(O)C(O)C1OC1OC(CO)C(O)C(O)C1O)C3 (stereo not given in full) | inactive | – | –
2 | COc1cc(/C=C(\C#N)C(=O)Nc2nnc(C(F)(F)F)s2)ccc1OCc1ccc(C(F)(F)F)cc1C(F)(F)F | inactive | – | –
3 | O=c1[nH]c(=S)[nH]c(-c2ccccc2)c1Cc1c(O)ccc2ccccc12 | – | -0.443 | –
4 | N=C(N)SCCN | inactive | – | –
5 | CCCc1c(OCCCOc2ccc(OCC(=O)O)cc2)ccc(C(C)=O)c1O | inactive | – | –
6 | CCCCCCCCCCCCCCSCC(=O)O | – | 0.869 | –
7 | C=CC1(C)CC(=O)C2(O)C(C)(O1)C(OC(C)=O)C(O)C1C(C)(C)CCC(O)C12C (stereo not given) | – | -9.49 | –
8 | NCCS(=O)O | – | -13.7 | –
9 | c1ccc2c(c1)CCC[C@H]2Nc1nc2ccccc2[nH]1 | – | 4.32 | –
10 | C=CCNc1ncnc2ccc(Br)cc12 | – | 0.607 | –
11 | CNc1ncnc2c1ncn2[C@H]1C[C@H](OP(=O)(O)O)[C@@H](COP(=O)(O)O)O1 | – | -1.52 | –
12 | CN(C)S(=O)(=O)c1ccc2c(c1)/C(=C/c1cc3c([nH]1)CCCC3)C(=O)N2 | – | – | inactive
13 | O=C1Nc2ccc(I)cc2/C1=C/c1cc(Br)c(O)c(Br)c1 | – | -3.9 | –
14 | N[C@H]1CONC1=O | – | 0.33 | –
15 | Nc1nc2[nH]c(=O)cnc2c(=O)[nH]1 | inactive | – | –
16 | Cn1c(=O)c2[nH]c(C3CCCC3)nc2n(C)c1=O | inactive | – | –
17 | CN1CCc2cc(Cl)c(O)cc2[C@@H](c2ccccc2)C1 | inactive | – | –
18 | CC(C)[C@H](NC(=O)OCc1ccccc1)C(=O)N[C@H](C=O)Cc1ccccc1 (Cbz-Val-Phe-aldehyde) | inactive | – | –
19 | COCc1nc2c([nH]1)c(=O)n(C)c(=O)n2CC(C)C | – | 0.858 | –
20 | Clc1nccc2c1ccc1ccccc12 | – | 0.885 | –

Row | SMILES | outcome | activity change, negative = inhibition [%] | Potency
21 | CC[N+](CC)(CC)CC(=O)Nc1c(C)cccc1C | inactive | – | –
22 | NCCC1CCCC(CCN)N1 (stereo not given) | – | 2.6 | –
23 | CCCCOC(=O)NS(=O)(=O)c1sc(CC(C)C)cc1-c1ccc(Cn2c(CC)nc3c(C)cc(C)nc32)cc1 | inactive | – | –
24 | CCCn1c(=O)c2[nH]c(C3CCCC3)nc2n(CCC)c1=O | inactive | – | –
25 | N=C(N)c1ccc(OCCCCCOc2ccc(C(=N)N)cc2)cc1 (tested in a mixture with another compound) | inactive | – | –
26 | CC[C@H](NC(=O)c1c(C)c(-c2ccccc2)nc2ccccc12)c1ccccc1 | – | -8.53 | –
27 | C=C1C[C@@]23CC[C@H]4[C@@](C)(CCC[C@@]4(C)C(=O)O)[C@@H]2CC[C@]1(O)C3 | – | -2.64 | –
28 | Nc1ncnc2c1nc(Sc1ccc(Cl)cc1)n2[C@H]1OC2COP(=O)(O)O[C@@H]2C1O (stereo not given in full) | – | -12.2 | –
29 | c1ccc(C2CN3CCSC3=N2)cc1 (stereo not given) | – | – | inactive
30 | N[C@@H](Cc1c[nH]c2ccccc12)C(=O)O | inactive | – | –
31 | Cc1nc2n(c(=O)c1CCN1CCC(c3noc4cc(F)ccc34)CC1)CCCC2O (stereo not given) | – | -12.6 | –
32 | CC(/C=C/c1cccc(Oc2ccc(F)cc2)c1)N(O)C(N)=O (stereo not given) | – | -4.1 | –
33 | CC(O)C(O)[C@H]1CNc2nc(N)[nH]c(=O)c2N1 (stereo not given in full) | – | -7.96 | –
34 | O=C(O)/C=C/c1ccc(O)c(O)c1 | inactive | – | –
35 | NCCCNCCCCNCCCN | inactive | – | –
36 | CCCCCCCCCCC(C)(C)C(=O)Nc1c(OC)cc(OC)cc1OC | inactive | – | –
37 | N[C@@H](CCC(=O)N[C@H](CSN=O)C(=O)NCC(=O)O)C(=O)O | – | -17.4 | –
38 | OC[C@H]1O[C@@H](n2cnc3cncnc32)[C@H](O)[C@@H]1O | – | -13.8 | –
39 | CCCn1c(=O)c2[nH]c(-c3ccc(S(=O)(=O)O)cc3)nc2n(CCC)c1=O | – | – | 11.2 µM (active)
40 | CC[n+]1c(/C=C/C=C2/N(C)c3ccccc3C2(C)C)sc2ccccc21 | inactive | – | –
